Inconclusive results are not listed. Activity calls are given as the source filed them. Calls follow the shape of the dose curve; as a rule, active = well fitted cell-killing curve with a large enough effect; inconclusive = small, poorly fitted or top-dose-only effect, or effect the other way; inactive = no such curve, though single readings can be large or run the other way.
Potency is read from the fitted curve at half-maximal effect.

The nature of the assay: Viability qHTS for spleen associated tyrosine kinase inhibitor (SYKi) drug resistant MV4-11 cells (AID 1963824). Also: nearly all actives have a fitted effect of over 35% in size. The conditions noted are these: SYKi-resistant MV4-11 viability, CellTiter-Glo, 72 h; series mostly up to 45 µM. The method in brief:
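CellTiter-Glo luminescence, read 10 min after reagent addition, reports viability after a 72 hr compound exposure. Cells are an MV4-11 line made resistant to SYK inhibition, seeded at 500 per well onto compound-containing plates.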
A general note: In qHTS, concentration-response curves come from the screen itself.
As to `COc1ncc(Nc2ncc([C@@H](C)N3CCN(S(C)(=O)=O)CC3)cc2-c2nc(C)nc(N)n2)cc1F`, the Potency result was “inactive”. Then `CCN=C1N[C@@H]2[C@@H](O)[C@H](O)[C@@H](CO)O[C@@H]2S1`, with “inactive”; and `C=C1C2=CC(O)C(C)C1(C)CC/C(C)=C/CCC1(C)OC1C2=O` (configuration not stated), with 10.1 µM (active). As for `CC(C)(CO)c1cc2cc(NC(=O)C3(c4ccc5c(c4)OC(F)(F)O5)CC3)c(F)cc2n1CC(O)CO` (configuration not stated), the Potency is 16.4 µM (active). With `Cc1ccc2[nH]c(=O)c(C3=NN(C(=O)CCC(=O)O)C(c4ccc(Br)cc4)C3)c(-c3ccccc3)c2c1` (configuration not stated), the Potency was 23.1 µM (active). Take `C[C@@H](NC(=O)[C@H](O)c1cc(F)cc(F)c1)C(=O)N[C@@H]1C(=O)N(C)c2ccccc2-c2ccccc21`: the Potency was 18.4 µM (active). In the case of `C=C1C(OC2OCC(O)C(O)C2O)CC2C(C)(C)C(O)CCC2(C)C1CC/C(C)=C\CO` (configuration not stated), the Potency is 7.09 µM (active). Take `CC(=O)OC1CC(C)C2(CCC3(CC(=O)OC3O)O2)C2(C)CCCC(C)(C)C12` (configuration not stated): the Potency is 10 µM (active).

Turning to `CN(C)c1nc(NC2CCC(NC(=O)c3ccc(F)c(F)c3)CC2)nc2ccccc12` (configuration not stated), the Potency was 0.82 µM (active). With `COc1ccc2c(c1)OC[C@]1(O)c3cc4c(cc3O[C@H]21)OCO4`, the Potency entry is “inactive”. As to `COc1ccc(N2CCN(C(=O)c3cc4c(s3)-c3ccccc3S(=O)(=O)C4)CC2)cc1`, the Potency result was “inactive”.

Take `O=C1CC2(CCCC2)[C@H](O)C(=O)N1CCCCN1CCN(c2ncccn2)CC1`: the Potency result was “inactive”. Take `COc1ccc2c(c1)O[C@H](O[C@@H]1O[C@H](CO)[C@@H](O)[C@H](O)[C@H]1O)C(=O)N2`: the Potency entry was “inactive”.

In the case of `CC1=CC2C(CC1OC1OC(CO)C(O)C(O)C1O)C(C)CC(=O)C2C(C)C` (configuration not stated), the Potency entry was “inactive”.

Regarding `CC(=O)N1c2ccc(-c3ccc(C(=O)O)cc3)cc2C(Nc2ccc(Cl)cc2)CC1C` (configuration not stated), the Potency is 0.0461 µM (active). Then `COC(=O)C[C@H]1C(C)(C)[C@H](OC(=O)c2ccccc2)C2CC3=C4CC(=O)O[C@@H](c5ccoc5)[C@]4(C)CCC3[C@@]1(C)C2=O` (some centres not stated), with 10 µM (active); and `Cc1ccc(S(=O)(=O)NCc2ccc(C(=O)NCCN(Cc3ccccc3)C(C)C)cc2)cc1`, with 14.6 µM (active). Take `O=C1NC(=NCc2cccs2)S/C1=C/c1ccc2ncccc2c1`: the Potency is 1.84 µM (active). For `CCCn1cc2c(nc(NC(=O)Nc3ccc(OC)cc3)n3nc(-c4ccco4)nc23)n1`, the Potency entry is “inactive”. As to `CC(=O)OCC(Cc1ccccc1)NC(=O)C(Cc1ccccc1)NC(=O)c1ccccc1` (configuration not stated), the Potency result is “inactive”. Regarding `C[C@@H]1O[C@@H](O[C@H]2CC[C@@]3(C)C(CC[C@]4(C)C3CC=C3[C@@H]5CC(C)(C)CC[C@]5(C(=O)O[C@@H]5O[C@H](CO)[C@@H](O)[C@H](O)[C@H]5O)CC[C@]34C)[C@]2(C)CO)[C@H](O)[C@H](O[C@@H]2O[C@H](CO)[C@@H](O)[C@H](O)[C@H]2O)[C@H]1O` (some centres not stated), the Potency is 3.9 µM (active). As for `CC(C)C1CCC(C(=O)N[C@@H](Cc2ccccc2)C(=O)O)CC1` (some centres not stated), the Potency entry was “inactive”.

(Values after PubChem BioAssay (NCATS).)
